ATXN2 expr inh: Primary qHTS for Inhibitors of ATXN expression. 0.72% of 360,000 active. HEK-293 ATXN2-luciferase reporter, luminescence, 24 h. Potency, µM (doses to about 57 µM), actives largely listed as inhibitors. AID 1745845, 2022; also: nearly all actives have a fitted effect of over 55% in size
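ATXN2-luciferase reporter cells (luciferase flanked by upstream and downstream ATXN2 gene portions) were treated 24 h at 37 °C with compounds at up to 57 uM. SteadyGlo luminescence gave expression; GF-AFC fluorescence gave viability.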
ATXN viability: Viability Counterscreen for Primary qHTS for Inhibitors of ATXN expression | Potency, µM (doses to about 56.7 µM), hits mostly cytotoxic | AID 651635, 2014 | S2 cells (HEK-293 line with an ATXN2-luciferase reporter) viability, CellTiter-Fluor protease fluorescence, 24 h | 0.49% of 400,000 active; also: nearly all actives have a fitted effect of over 40% in size
USP1 inh: Inhibitors of USP1/UAF1: Primary Screen; Ubiquitin carboxyl-terminal hydrolase 1 (Homo sapiens), O94782; Potency, µM (series often up to 57.1 µM), actives largely listed as inhibitors; recombinant USP1/UAF1, Ub-Rhodamine cleavage fluorescence; 0.23% of 390,000 active; also: nearly all actives have a fitted effect of over 60% in size
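USP1/UAF1 complex (1 nM) preincubated 15 min at room temperature with compound, then Ub-Rho substrate (150 nM final) added. Kinetic fluorescence at 480/540 nm over 6 reads at 60 s intervals; 50 mM HEPES pH 7.8, 0.5 mM EDTA, 0.1 mg/ml BSA, 1 mM TCEP, 0.01% Tween-20.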
IL-1B inflam inh: qHTS for Inhibitors of Inflammasome Signaling: IL-1-beta AlphaLISA Primary Screen. THP-1 LPS/ATP IL-1B secretion, AlphaLISA, 16 h; active compounds read low. activity change, % at 57.5 µM. 4.7% of 360,000 active; in the data active = activity change below about -50%; inconclusive = mostly about -30% to -49%
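THP-1 cells pretreated 1 hr with compounds (up to 57.5 uM final), then stimulated with LPS (250 ng/mL final) plus ATP (1.25 mM final); secreted IL-1B measured by AlphaLISA after 16 hr, decreased signal indicating inhibition.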
USP2a block: qHTS Assay for Inhibitors of Ubiquitin-specific Protease USP2a Using CHOP2 as the Reporter | Ubiquitin carboxyl-terminal hydrolase 2 (Homo sapiens), O75604 | USP2 core, Ub-CHOP2 coupled fluorogenic reporter, 485/531 | Potency, µM (titrated, usually from 38.3 µM), hits mostly inhibitors | 0.01% of 330,000 active
Target sequence (O75604 whole entry, looked up): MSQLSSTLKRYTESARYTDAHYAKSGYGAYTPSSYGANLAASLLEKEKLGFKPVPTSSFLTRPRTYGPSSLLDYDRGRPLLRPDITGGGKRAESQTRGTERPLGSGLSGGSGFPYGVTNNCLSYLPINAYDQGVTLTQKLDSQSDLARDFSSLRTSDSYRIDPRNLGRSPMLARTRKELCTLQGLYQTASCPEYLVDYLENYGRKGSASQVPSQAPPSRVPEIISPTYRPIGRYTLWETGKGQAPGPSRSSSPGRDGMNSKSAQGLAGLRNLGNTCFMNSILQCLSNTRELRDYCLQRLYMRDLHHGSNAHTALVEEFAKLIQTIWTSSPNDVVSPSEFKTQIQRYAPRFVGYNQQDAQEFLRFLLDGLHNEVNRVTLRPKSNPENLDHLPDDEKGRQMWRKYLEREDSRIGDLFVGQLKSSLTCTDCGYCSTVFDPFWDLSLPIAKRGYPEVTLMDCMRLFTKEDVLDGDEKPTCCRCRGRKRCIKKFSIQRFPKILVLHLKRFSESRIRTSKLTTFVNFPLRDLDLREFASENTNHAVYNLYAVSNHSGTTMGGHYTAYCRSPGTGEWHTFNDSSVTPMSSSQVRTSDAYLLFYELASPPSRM
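USP2 core (10nM final) preincubated 30min RT with compound in 20mM Tris-HCl pH 8.0, 2mM CaCl2, 2mM beta-mercaptoethanol, 0.05% CHAPS; 25nM Ub-CHOP2 plus 25nM reporter substrate added, fluorescence (Ex485/Em531) read after 60min.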
Hits are given with their value; - = inactive; ? = inconclusive; . = no result given; ! = not confirmed by another sample. Sampled rows, rich in hits. Any-hit rate of the full collection: about 4.8%. Unless noted, calls follow the shape of the dose curve; as a rule, active = well fitted curve in the direction sought with a large enough effect; inconclusive = small, poorly fitted or top-dose-only effect, or another doubt; inactive = no such curve, though single readings can be large; an effect the other way counts as inactive or inconclusive.

SMILES	ATXN2 expr inh	ATXN viability	USP1 inh	IL-1B inflam inh	USP2a block
Cc1nnsc1S(=O)c1ccc(Cl)c(Cl)c1 (stereo not given)	.	-	-	-62	-
Oc1ccc(/C=N/Nc2ccc(Cl)nn2)c(O)c1O	.	?	?	-	-
O=C1NC(=O)C(=Cc2ccc(-c3ccc(F)cc3O)o2)S1	-	.	.	.	.
Cc1cccc(N2CCN(c3cc(C)nc4c(-c5ccc(Cl)cc5)c(C)nn34)CC2C)c1 (stereo not given)	.	.	-	.	.
Cc1ccc(-n2c(-c3ccc(Cl)cc3)c[n+]3c2CCC3)cc1	-	?	-	-	-
CCCCN1CCc2c1nc1ccc(Br)cc1c2N	?	.	-	-96	-
CC(=O)Nc1ccc(S(=O)(=O)N2CCC(c3nnc(-c4ccc(C)cc4)o3)CC2)cc1	20µM!	18µM	-	-	-
COc1ccccc1NC(=O)Cn1c(=O)n(Cc2ccco2)c(=O)c2oc3ccccc3c21	-	-	-	.	.
CN1N=C(N)c2cn([C@@H]3O[C@H](COP(=O)(O)O)[C@@H](O)[C@@H]3O)c3ncnc1c23	-	.	.	.	.
CC[N+](C)(CC)CCC(c1ccccc1)C1CCCCC1 (stereo not given)	-	-	-	-	-
CCOC(=O)COc1cc(Br)c(/C=N/Nc2ccccc2)cc1OC	-	?	-	-93.3	-
C=CC[C@@H](CC(=O)N(CCO)Cc1ccccc1)C(=O)NCCOC(=O)[C@@H](CC=C)Cc1ccc(F)cc1	-	?	-	-	-
CCOC(=O)COn1c(=O)c(-c2ccc(C)cc2)[n+]([O-])c2ccccc21	.	-	-	-	-
F[B-](F)(F)c1cc2ccccc2s1	-	-	-	-70	.
CCc1ccc(NC(=O)Cn2c(=O)n(Cc3ccccc3)c(=O)c3oc4ccccc4c32)cc1	-	-	?	.	.
CCOC(=O)N1CCN(S(=O)(=O)c2ccc(C(=O)Nc3sc4c(c3C(N)=O)CCN(CC)C4)cc2)CC1	-	-	-	-68	-
CC1(C)COC(c2cc([N+](=O)[O-])ccc2Cl)=N1	-	-	-	-	-
O=C(NCCO)c1cccc(-c2cnc3cccnn23)c1	-	-	.	-	.
CC(/C=N/NC(=O)c1cc(-c2ccc(C)o2)[nH]n1)=C\c1ccccc1	.	-	-	-	-
COc1ccccc1N1CCN(C(CNC(=O)C(=O)NCCCN(C)C)c2cccnc2)CC1 (stereo not given)	-	-	-	.	.
Cc1ccccc1OCC(=O)OCc1cc(=O)n2nc(-c3cccs3)sc2n1	-	-	-	.	.
CNCc1ccccc1Sc1ccc(OC)cc1	-	-	-	-	-
COc1ccc2nc(C)cc(NCc3cccc(C(F)(F)F)c3)c2c1	?	-	-	-96	-
COc1cc2c(C#CCCO)c(-c3ccsc3)oc(=O)c2cc1OC	?	?	-	-73	-
CSc1cnnc2ccccc12	-	-	-	-	.
SMILES	ATXN2 expr inh	ATXN viability	USP1 inh	IL-1B inflam inh	USP2a block
COc1ccc2nc(N/C(N)=N/C(=S)Nc3c(C)cccc3C)nc(C)c2c1	.	?	-	-63	-
CC1=C(C(=O)N2CCCCCC2)CC(CC(=O)NC2CCCC2)C(=O)N1Cc1ccc(C(C)(C)C)cc1 (stereo not given)	?	?	.	-73	.
O=C(N=C1SC2CS(=O)(=O)CC2N1c1ccccc1)c1cccc([N+](=O)[O-])c1 (stereo not given)	-	-	-	-	-
Nc1cc2c(cc1Cl)-c1ccccc1C2=NO	-	-	-	-	.
O=C(c1ccc(CSc2nc3ccncc3n2Cc2ccccc2F)cc1)N1CCCCCC1	-	-	?	.	.
CCc1cccc(C)c1NC(=O)NC1COc2ccccc2C1 (stereo not given)	.	.	-	.	.
N#C/C(=C\c1ccc(N2CCOCC2)o1)c1nc2ccccc2[nH]1	-	-	25µM	-	?
FC(F)Oc1ccc(NC(=S)N2CCc3ccccc32)cc1	-	-	-	-61	-
COC1CC(N)C2OC(c3ccccc3)OCC2O1 (stereo not given)	.	-	-	-	.
COc1ccc(N2CC(NC(=O)CCCc3ccccc3)CC2=O)cc1 (stereo not given)	.	.	-	.	.
COCCNC(=O)/C(C#N)=C/c1c(F)cccc1Cl	-	-	-	-54	-
Cc1ccc2c(c1)c1c(n2CC(O)CNC2CCCCC2)CCCC1 (stereo not given)	?	?	-	-112	-
CCOC(=O)C1=C(CN2CCCCC2)NC(=O)NC1c1cc(C)ccc1C (stereo not given)	-	-	-	-	-
C=C[C@]1(C)C=C2C(=O)[C@@]3(O)OC(=O)[C@@]4(CCCC(C)(C)[C@H]34)[C@@]2(O)CC1	1.6µM	1.8µM	.	-113	.
COc1cccc(CNC(=O)c2ccc3c(c2)c(C)c(C)n3Cc2ccccc2)c1OC	.	.	-	.	.
CN(C)c1c([N+](=O)[O-])cc(N2C(=O)C=CC2=O)cc1[N+](=O)[O-]	35.5µM	.	-	-98.6	.
O=C(O)CCNc1nc(-c2ccccc2)nc2ccccc12	-	-	-	-	-
O=C(/C=C/c1cn(CC(O)CN2CCCCC2)c2ccccc12)c1ccccc1 (stereo not given)	-	.	-	-87	-
CC1(C)CC(NC(=O)c2cccc(S(=O)(=O)N(Cc3ccccc3)c3ccccc3)c2)CC(C)(C)N1	?	?	-	-80.7	-
O=C(CN1C(=O)C2C3C=CC(C3)C2C1=O)OCC(=O)c1ccc(Cl)c([N+](=O)[O-])c1 (stereo not given)	-	-	-	-78	.
CCOC(=O)c1c(SCCN2CCCCC2)n(-c2ccccc2)c(=S)n(-c2ccccc2)c1=O	20µM	?	-	-	.
